In the library only some 7.3% were active in any assay of this set; here they are far more common.
Vaccinia Venus: inhibitors of vaccinia virus (Venus reporter). Vaccinia virus Venus reporter expression, fluorescence. Potency, µM (titrated, usually from 36.5 µM), without a hit: at the highest dose activity change, negative = inhibition, most hits filed as inhibitors. hit rate 0.46% among 330,000. AID 720580; calls by dose curve; tested in A549 cells; also: potency is read from the fitted curve at half-maximal effect; nearly all actives have a fitted effect of over 30% in size
Vaccinia mCherry: inhibitors of vaccinia virus infection (mCherry reporter signal). Vaccinia virus mCherry reporter infection, fluorescence. Potency, µM (doses to about 36.5 µM), for inactives: at the highest dose activity change, negative = inhibition, usual class: inhibitors. hit rate 0.63% among 310,000. AID 720579; calls by dose curve; tested in A549 cells; also: potency is read from the fitted curve at half-maximal effect; nearly all actives have a fitted effect of over 35% in size
FMDV inh: foot and mouth disease virus antiviral activity; AID 1159524; FMDV antiviral cell-based qHTS; hit rate 1.2% among 410,000; Potency, µM (titrated, usually from 57.9 µM), inactives show top-dose activity change, negative = inhibition, actives largely listed as inhibitors; calls by dose curve; tested in HEK293T cells; also: read-out not given here; potency is read from the fitted curve at half-maximal effect; nearly all actives have a fitted effect of over 45% in size
HCMV inh: inhibitors of human cytomegalovirus; hit rate 4.5% among 410,000; AID 1259415; activity change, negative = inhibition, % at 57.5 µM; HFF cells, HCMV-luciferase reporter, 72 h; stronger effect = lower value; in the data active = activity change below about -60%; inconclusive = no clear call, values can overlap the other calls; inactive = above about -39%
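Steps: HFFs plated, 16 h 37C; compounds added; HCMV-luciferase added to MOI 1 PFU/cell; 72 h 37C; OneGlo reagent, 5 min room temperature; luminescence read, normalized to controls.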
HCV inh: blocks hepatitis C virus. Potency, µM (doses to about 41.8 µM), inactives show top-dose activity change, negative = inhibition, most hits filed as inhibitors. hit rate 3.4% among 340,000. Huh7.5.1 HCVcc-Cre infection, luciferase reporter, 44 h; active = well fitted inhibition curve with a large enough effect; inconclusive = small, poorly fitted or top-dose-only effect, or another doubt; inactive = no such curve, though single readings can be large or run the other way; also: potency is read from the fitted curve at half-maximal effect
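A cell-based infection assay in which seeded cells (1,000 per well) receive test compound after 4 h, are inoculated with HCVcc-Cre at approximately 0.5 moi, and are incubated 44 h before luminescence detection.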
An asterisk follows results filed as active; i = inactive; ? = inconclusive; . = no result given. % is scaled to controls: 0 for no effect and ±100 for the full control effect.

SMILES | Vaccinia Venus | Vaccinia mCherry | FMDV inh | HCMV inh | HCV inh
Nc1ccc2c(c1)C=C/C2=C\c1ccccc1 | -26% | -28% | . | . | .
CCSC1=NC(C)(C)C=C(/C=C/c2ccc(Cl)cc2Cl)N1 | -30% | . | ? | 8 | ?
COc1ccc(-c2coc3c(C(=O)NCc4cccc(Cl)c4)cccc23)c(C)c1 | -22% | -26% | 0% | -62* | .
CCC1(C2CCN(Cc3ccc(C)s3)CC2)NC(=O)N(CC2COc3ccccc3O2)C1=O (stereo unspecified) | -18% | -22% | -20% | . | .
COc1cc(C2C(C(=O)Nc3ccc(C)cc3C)=C(C)Nc3nc4ccccc4n32)cc(OC)c1OC (stereo unspecified) | -8% | -20% | -25% | -5 | .
O=C(O)c1ccc(CSc2nc3ccc(N4C(=O)C5C6C=CC(C6)C5C4=O)cc3s2)cc1 (stereo unspecified) | -2% | -21% | -10% | 36 | 11%
NC(=O)CN1CCN(CCN2C(=O)c3cccc4cccc(c34)C2=O)CC1 | . | . | -4% | ? | 17%
COc1ccc(NS(=O)(=O)c2cccc(NC(=O)c3ccc(S(=O)(=O)N4CCCCCC4)cc3)c2)cc1 | ? | ? | 0% | . | ?
Cn1cnc(S(=O)(=O)N2CCC(C(=O)N3CCN(c4ccc(Cl)cc4)CC3)CC2)c1 | -18% | -14% | -7% | -14 | .
CO[C@@H]1CN(C)C(=O)c2ccc(NC(=O)c3ccccc3F)cc2OC[C@@H](C)N(CC2CCOCC2)C[C@@H]1C | -13% | -21% | -10% | 15 | .
COc1ccc(C(=O)NCC2Cc3cc(C)cc(-c4cc(C(C)=O)ccc4F)c3O2)c(OC)c1OC (stereo unspecified) | -11% | i | -18% | . | .
Cc1ccc(-n2nnnc2-c2cnn(-c3ccc(F)cc3)c2C(F)(F)F)cc1 | . | . | ? | -70* | ?
CCN(CC)C(=O)Cn1c(=O)c2ccccc2n2c(=S)sc(-c3cccc(C)c3)c12 | -19% | i | -15% | -31 | 0.56µM*
Cc1ccc(NC(=O)c2ccc(S(=O)(=O)N(C)c3ccccc3)cc2)cc1S(=O)(=O)N1CCOCC1 | . | . | 13µM* | 0 | ?
O=C(Nc1ccc(F)c(Cl)c1)Nc1c[nH]c(=O)[nH]c1=O | 6% | -2% | -22% | 15 | .
O=[N+]([O-])c1cccc(-c2ccc(C(=S)N3CCOCC3)o2)c1 | 1% | -16% | 4% | 37 | -30%
COc1ccc(OC)c(S(=O)(=O)NCCc2sc(-c3cccnc3)nc2C)c1 | -11% | -11% | 76% | 2 | .
COC1=C(Nc2ccc(C)cc2)C(=O)c2ccccc2C1=O | ? | ? | -15% | 35 | ?
CNCCN(C)c1nc(-c2cccs2)nc2ccccc12 | -5% | -21% | . | . | .
COc1ccc(Nc2nc(-c3cccs3)nc3ccccc23)cc1S(=O)(=O)N1CCOCC1 | ? | ? | ? | ? | 2.8µM*
CCOC(=O)c1c(NC(=O)CSc2nnc(C)s2)sc2c1CCCCC2 | -24% | ? | ? | 13 | 10µM*
CC(=NNC(=S)Nc1cccc(C)c1)c1ccccn1 | ? | 2µM* | 39% | -98* | 10µM*
Cc1ccccc1OCC(=O)N(Cc1ccc(C(C)C)cc1)C1CCS(=O)(=O)C1 (stereo unspecified) | -28% | -16% | -19% | 5 | .
COc1ccc2cc(CNc3ccc(C)cc3)c(=O)n(CC(=O)Nc3ccc(OC)c(Cl)c3)c2c1 | 5% | -11% | -10% | 9 | .
COc1cc(S(=O)(=O)N2CCOCC2)ccc1NC(=O)CN1c2cccc3cccc(c23)S1(=O)=O | -9% | -18% | 13% | -20 | ?
SMILES | Vaccinia Venus | Vaccinia mCherry | FMDV inh | HCMV inh | HCV inh
O=S1(=O)C=C(Sc2nnc(-c3ccccc3)o2)c2ccccc21 | . | . | 10µM* | . | 10µM*
O=[N+]([O-])c1cccc(-c2nc(-c3cccs3)c(-c3cccs3)[nH]2)c1 | ? | -26% | ? | 4 | 13µM*
Cn1cc(C(=O)Cc2ccccc2)c2ccccc21 | -8% | -16% | 13% | -67* | ?
COc1ccc(S(=O)(=O)NCc2ccc(C(=O)O)cc2)cc1 | -1% | -15% | -3% | 37 | 14%
O=C(CSc1nncn2c1cc1sccc12)Nc1ccccc1C(F)(F)F | -4% | -6% | -11% | -73* | .
COc1ccc(C(=O)C[n+]2ccc(Cl)c3ccc(Cl)cc32)cc1 | -12% | 27% | . | . | .
Cn1cc(/C=C/c2cc[n+](C)cc2)c2cc(F)ccc21 | -16% | -17% | ? | . | 0.56µM*
CCN1CCN(Cc2ccc(NC(=O)c3cccc(-c4ccc5nc(NC(=O)C6CC6)sc5n4)c3)cc2C(F)(F)F)CC1 | . | . | . | -99* | .
Cc1ccc(-c2noc(CNC(=O)COc3cc(C)c(Br)c(C)c3)n2)cc1 | -10% | 1% | -15% | -30 | .
COc1ccc(C(=O)N/N=C(\c2ccccc2)c2ccccn2)cc1 | ? | 2.2µM* | -33% | -99* | 2.8µM*
CC(C)NC[C@H](O)COc1cccc2ccccc12 | -16% | -8% | -21% | 34 | ?
COc1ccc(CNC(=O)CN2CCN(c3cccc(C)c3C)CC2)cc1 | -5% | -3% | -23% | 16 | 3.2µM*
CCN(CC)CCOC(=O)/C=C/c1ccccc1 | . | . | -5% | 76 | 7%
CCc1cc(/C=C/c2ccnc3ccccc23)ccc1N(C)C | 12% | ? | . | . | .
Cc1ccccc1Nc1nc(N)nc(CN(C)c2ccccc2)n1 | -16% | -14% | 6% | 69 | -14%
CSc1ccccc1NC(=S)Nc1cccc(C(F)(F)F)c1 | . | . | 4% | -31 | ?
CCC(=O)N1c2ccccc2CC1C(=O)NCCN1CCN(c2cc(Cl)ccc2C)CC1 (stereo unspecified) | -8% | -15% | ? | -1 | .
C=CCC[C@H](Cc1ccc(F)cc1)C(=O)OC[C@@H](Cc1c[nH]c2ccccc12)NC(=O)[C@@H](CC=C)CC(=O)N(CCO)Cc1ccccc1 | 11µM* | 13µM* | ? | 39 | ?
O=C(NC1CCCCC1)C1CCCN(S(=O)(=O)c2ccc(F)cc2)C1 (stereo unspecified) | -9% | -13% | -13% | -81* | 7%
CC(C)(C)c1ccc(C(=O)NNC(=O)c2cccc(Br)c2)cc1 | . | . | 18% | -73* | ?
COCCNS(=O)(=O)c1ccc(-c2ccc(C)cc2)cc1 | . | . | 4% | -64* | ?
CC(=O)O[C@H]1C(=O)[C@]2(C)[C@H]([C@H](OC(=O)c3ccccc3)[C@]3(O)C[C@H](OC(=O)[C@H](O)[C@@H](NC(=O)c4ccccc4)c4ccccc4)C(C)=C1C3(C)C)[C@]1(OC(C)=O)CO[C@@H]1C[C@@H]2O | -26% | -18% | -1% | -12 | 6.3µM*
CCN1/C(=C/C=C/C=C/C=C/c2sc3ccccc3[n+]2CC)Sc2ccccc21 | . | . | 10µM* | -96* | ?
CCC(Sc1nnc(-c2ccc(C)c(Cl)c2)n1CC)C(=O)Nc1nccs1 (stereo unspecified) | . | . | 22µM* | ? | ?
Fc1ccc(-c2nc(-c3cccs3)c(-c3cccs3)[nH]2)cc1 | -21% | -26% | 0% | -25 | .
CCOc1ccc(NC(=O)c2ccc3c(c2)CCN3S(=O)(=O)CC)cc1 | -15% | i | 0% | -31 | .
CCOc1ccc(N=C(NN)c2ccc3ccccc3n2)cc1 | -16% | -13% | 8.9µM* | -69* | ?
